For orientation: viability means a read-out of living cells in per cent, often relative to untreated cells. By inhibition is commonly meant the drop in the measured response relative to a control, in per cent.

The values below come from PubChem BioAssay.

A short description of test [1]: P. berghei load reduction in hepatocytes – cell-based, HepG2, luciferase luminescence, HepG2 viability, primary screen (AID 624349; in the data active = parasite load remaining mostly below about 12%, no sharp cut-off; inactive = mostly above about 10%;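 also: 100% = mean of DMSO negative control wells on the same plate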). Conditions: P. berghei liver stage in HepG2, luciferase luminescence, concentration not given here; parasite load remaining: stronger effect = lower value; viability: measured here: HepG2 viability without parasites.
The nature of test [2]: signal quenchers or enhancers, Cy5 substrate/SSB – biochemical, NIH Clinical Collection, E. coli SSB, artefact control for HCV NS3 helicase inhibitor project (AID 743268). Conditions: Cy5-oligo bound E. coli SSB, fluorescence interference.
Test [3] concerns Hepatitis C virus NS3 helicase. The experiment in a line: blockers of NS3h binding to DNA – biochemical, fluorescence polarization, NIH Clinical Collection, primary screen (AID 743270). As to conditions: NS3 helicase binding to Cy5-dT15 DNA, stronger effect = higher value, concentration not given here. (Polarisation of emitted light reports the rotation of a fluorescent probe.)
Test [4] has as its target Single-stranded DNA-binding protein (Escherichia coli (strain K12)) (UniProt P0AGE0). The experiment in a line: SSB-ssDNA binding inhibitors – biochemical, fluorescence polarization, NIH Clinical Collection, counter-screen for HCV NS3 helicase inhibitor project (AID 743271; in the data active = inhibition above about 28%). Conditions: E. coli SSB-DNA binding, stronger effect = higher value, concentration not given here.
Test [5] in a line: compounds distorting NS3 helicase fluorescence signal – biochemical, NIH Clinical Collection, artefact control for HCV NS3 helicase inhibitor project (AID 743272).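 Also: HCV NS3 helicase with a Cy5 labelled single stranded DNA probe.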 As to conditions: fluorescence interference counterscreen, HCV NS3 helicase assay; stronger effect = lower value. For orientation: A counterscreen serves to expose hits that act by an unwanted route or on another target.
Test [6] in a line: Wnt pathway potentiators raising nuclear beta-catenin – imaging, WNT3A-conditioned medium, mouse C2C12, NPC library, primary screen (AID 1117326; in the data active = nuclear beta-catenin stimulation mostly above about 4.2%, no sharp cut-off; inactive = mostly below about 10%). Conditions: stronger effect = higher value.
Test [7] in a line: stimulators of insulin release from INS-1E, primary screen, cell-based, 5 mM glucose, NPC library (AID 1117329;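 active = compound raises insulin release from rat beta cells at 5 mM glucose, no numeric limit stated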). Conditions: rat INS-1E insulin secretion, at 10 µM, stronger effect = higher value.
A short description of test [8]: growth inhibition of GSK3B-pretreated HCT116 cells – cell-based, CellTiter-Glo, 0.2 to 20 µM (AID 1117336;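 active = compounds lowering colon cancer cell viability after pretreatment blocking the GSK3B kinase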). As to conditions: HCT116 viability after GSK3B inhibitor, at 20 µM, stronger effect = higher value. For orientation: In ATP-based viability assays light output follows the ATP content of the culture.
A short description of test [9]: inhibition of endothelial tube formation, primary screen, imaging, VEGF stimulated, CD31 staining, tube area, NPC library (AID 1117340;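 active = compound that reduces growth-factor-driven endothelial tube area in a mixed cell culture, no cutoff stated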). Conditions: VEGF-stimulated ADSC/ECFC co-culture, at 10 µM, stronger effect = higher value.
A short description of test [10]: GLP1 release stimulators, primary, NCI-H716, NPC library (AID 1117341;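 active = compound raises GLP1 secretion from the human gut endocrine cells, with no numeric limit stated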). As to conditions: NCI-H716 cells, at 10 µM, stronger effect = higher value.
Test [11] is described as follows: HCT116 colon cancer cell growth inhibition, primary screen, CellTiter-Glo luminescence, NPC library (AID 1117342;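 active = compounds that lower survival of HCT116 colon cancer cells in the luminescence readout, no numeric limit stated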). As to conditions: at 20 µM (top of the series).
Test [12] can be described thus: reduced SW480 viability measured with CellTiter-Glo, NPC library, primary (AID 1117343;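 active = compounds that lower viability of the colon cancer cells in the luminescence readout, with no numeric limit stated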). As to conditions: CellTiter-Glo luminescence; at 20 µM (top of the series).
A short description of test [13]: NPC library primary testing for decreased DLD-1 cell viability via CellTiter-Glo (AID 1117346;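 active = compounds that lower survival of DLD-1 colon cancer cells in the luminescence readout, no cutoff given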). As to conditions: DLD-1 viability, CellTiter-Glo luminescence; at 20 µM (top of the series).
Test [14] has as its target 6-phosphogluconate dehydrogenase, decarboxylating (Homo sapiens) (UniProt P52209). Kind of test: inhibition of human phosphogluconate dehydrogenase – biochemical, recombinant enzyme, NADPH absorbance, primary screen (AID 1159550;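 active = at least 20% inhibition of 6-phosphogluconate dehydrogenase activity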). Conditions: recombinant 6PGD, NADPH absorbance 341 nm; at 10 µM; stronger effect = higher value.
Test [15] can be described thus: viability loss with induced miR-34 in A549 – imaging, A549 dox-inducible miR-34, nuclei and caspase counts, primary screen (AID 1347080;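 active = compounds whose cell count with miR-34 switched on is under 0.7 times the count with it off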). Conditions: A549 miR-34 inducible, Hoechst nuclei count, 48 h.
Test [16] in a line: MELAS cybrid and Rieske KO viability enhancers – cell-based, MELAS cybrids, Rieske KO mouse fibroblasts, CellTiter-Glo, primary screen (AID 1508586;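 active = mean z-score across replicates of 1.96 or higher in either the MELAS or the Rieske mutant cell line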;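 also: z relative to plate mean and SD of compound and empty wells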). Conditions: low glucose.
Test [17] has as its target NAD(+) hydrolase SARM1 (Homo sapiens) (UniProt Q6SZW1). Kind of test: blocking NAD cleavage by SARM1 SAM-TIR – cell lysate, NAD-Glo luminescence (AID 1508614;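 active = compound whose remaining NAD level is above about 45 nM, limit read from the data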;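 also: higher remaining NAD means stronger inhibition of SARM1 NADase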). As to conditions: SAM-TIR HEK293T lysate NADase, at 1 µM, stronger effect = higher value.
Test [18] concerns the target Mitogen-activated protein kinase 7 (Homo sapiens) (UniProt Q13164). Kind of test: Gal4-ERK5 driven luciferase induction – cell-based, HTS, primary screen (AID 1508626;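 active = luciferase signal above three times the same-plate solvent-only control wells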;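 also: luciferase driven by Gal4-ERK5 fusion binding five Gal4 sites before minimal TATA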). As to conditions: HeLa Gal4-ERK5 transactivation, 18 h, at 5 µM, stronger effect = higher value.
The test system of test [19] is F380Y. The experiment in a line: BK channel mutant inhibitors and activators – cell-based, U2OS BacMam, thallium flux, beta subunits, selectivity assay, profiling panel (AID 1259406;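 active = thallium flux through the channel raised or lowered by more than 3 SD from vehicle-only wells, actives on both sides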;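 also: initial slope of Thallos dye fluorescence rise after thallium is added; log ratio against the mean of 0.3% DMSO vehicle wells on the same plate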). As to conditions: U2OS BacMam BK variants, at 30 µM.
Test [20] in a line: EMT-state selective cytotoxicity in co-culture – imaging, PC-3E GFP, TEM4-18 mCherry, primary screen (AID 1345086;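 active = compounds killing one labelled cell type while sparing the other, by normalised counts and ratio limits, not self-fluorescent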;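 as to all read-outs here: cells exposed to compound for 72 h before imaging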;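 as to red/green cell ratio (normalised): normalised mesenchymal count divided by normalised epithelial count so high means epithelial killing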). As to conditions: PC-3E GFP / TEM4-18 mCherry co-culture, imaging cell counts, at 1 µM; for red/green cell ratio (normalised): actives lie on both sides, counts scaled to control wells, 1 = unselective.
[21] abbreviates: stronger effect = lower value, cell number ratio, induced over uninduced.
Setting [22] is: measured here: relative caspase fold change +Dox/-Dox.
Setting [23] is: measured here: total cells with miR-34 induction, stronger effect = lower value.
[24] abbreviates: measured here: total cells without miR-34 induction.
[25] abbreviates: MELAS cybrid survival, CellTiter-Glo 48 h, stronger effect = higher value.
Where [26] appears, read: Rieske KO mouse fibroblast survival, CellTiter-Glo 72 h.
Where [27] appears, read: measured here: epithelial PC-3E GFP cell survival.
[28] abbreviates: measured here: mesenchymal TEM4-18 mCherry cell survival.

Structures are written as SMILES. Where “and” joins values, the source holds several entries; their conditions need not be identical. Equal entries are not always repeated. A structure can be active in one record and inactive in another. Calls of active or inactive are those of the source. Unless noted, no rule for the calls is given here.

Sequence of Mitogen-activated protein kinase 7 (Homo sapiens) (Q13164 whole entry, looked up, the tested form may be a part): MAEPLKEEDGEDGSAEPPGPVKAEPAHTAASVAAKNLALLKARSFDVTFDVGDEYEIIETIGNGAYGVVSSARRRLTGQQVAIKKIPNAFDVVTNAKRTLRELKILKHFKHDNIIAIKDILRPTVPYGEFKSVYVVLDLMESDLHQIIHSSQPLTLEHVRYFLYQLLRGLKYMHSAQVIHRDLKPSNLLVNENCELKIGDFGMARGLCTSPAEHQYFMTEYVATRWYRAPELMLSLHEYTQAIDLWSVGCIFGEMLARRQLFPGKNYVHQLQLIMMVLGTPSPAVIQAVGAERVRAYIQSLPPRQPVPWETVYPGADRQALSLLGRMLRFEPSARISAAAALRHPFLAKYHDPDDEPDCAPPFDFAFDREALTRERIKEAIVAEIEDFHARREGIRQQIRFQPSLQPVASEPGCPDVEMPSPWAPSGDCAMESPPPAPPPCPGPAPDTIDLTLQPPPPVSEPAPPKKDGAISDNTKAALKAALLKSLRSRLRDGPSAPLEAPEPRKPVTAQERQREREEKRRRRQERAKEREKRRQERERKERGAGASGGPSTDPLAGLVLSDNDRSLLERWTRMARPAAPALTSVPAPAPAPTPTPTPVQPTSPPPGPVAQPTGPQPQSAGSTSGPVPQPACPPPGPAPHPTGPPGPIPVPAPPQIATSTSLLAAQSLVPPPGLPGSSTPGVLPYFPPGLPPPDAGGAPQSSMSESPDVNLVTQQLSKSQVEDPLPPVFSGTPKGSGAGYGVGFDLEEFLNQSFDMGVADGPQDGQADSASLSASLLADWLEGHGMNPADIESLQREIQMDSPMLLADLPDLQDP
Sequence of NAD(+) hydrolase SARM1 (Homo sapiens) (Q6SZW1 whole entry, looked up, the tested form may be a part): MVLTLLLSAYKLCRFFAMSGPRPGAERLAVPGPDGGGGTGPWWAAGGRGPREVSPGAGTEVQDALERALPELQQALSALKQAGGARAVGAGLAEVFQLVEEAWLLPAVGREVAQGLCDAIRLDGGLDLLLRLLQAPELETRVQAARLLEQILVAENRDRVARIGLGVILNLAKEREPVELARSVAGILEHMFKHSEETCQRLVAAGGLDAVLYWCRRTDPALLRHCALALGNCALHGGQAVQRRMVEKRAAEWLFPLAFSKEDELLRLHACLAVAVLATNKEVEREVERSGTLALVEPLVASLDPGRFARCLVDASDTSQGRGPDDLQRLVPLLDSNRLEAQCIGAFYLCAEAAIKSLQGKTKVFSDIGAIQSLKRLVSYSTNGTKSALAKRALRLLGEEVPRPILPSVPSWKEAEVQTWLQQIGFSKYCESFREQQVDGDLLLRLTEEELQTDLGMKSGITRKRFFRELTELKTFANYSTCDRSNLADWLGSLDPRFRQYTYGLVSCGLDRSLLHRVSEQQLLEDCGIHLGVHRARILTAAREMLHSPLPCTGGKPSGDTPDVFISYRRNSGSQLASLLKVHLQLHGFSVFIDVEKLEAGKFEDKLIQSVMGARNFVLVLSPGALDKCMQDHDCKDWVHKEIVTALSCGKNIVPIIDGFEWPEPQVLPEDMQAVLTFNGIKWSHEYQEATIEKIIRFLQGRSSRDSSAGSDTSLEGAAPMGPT
Sequence of 6-phosphogluconate dehydrogenase, decarboxylating (Homo sapiens) (P52209 whole entry, looked up): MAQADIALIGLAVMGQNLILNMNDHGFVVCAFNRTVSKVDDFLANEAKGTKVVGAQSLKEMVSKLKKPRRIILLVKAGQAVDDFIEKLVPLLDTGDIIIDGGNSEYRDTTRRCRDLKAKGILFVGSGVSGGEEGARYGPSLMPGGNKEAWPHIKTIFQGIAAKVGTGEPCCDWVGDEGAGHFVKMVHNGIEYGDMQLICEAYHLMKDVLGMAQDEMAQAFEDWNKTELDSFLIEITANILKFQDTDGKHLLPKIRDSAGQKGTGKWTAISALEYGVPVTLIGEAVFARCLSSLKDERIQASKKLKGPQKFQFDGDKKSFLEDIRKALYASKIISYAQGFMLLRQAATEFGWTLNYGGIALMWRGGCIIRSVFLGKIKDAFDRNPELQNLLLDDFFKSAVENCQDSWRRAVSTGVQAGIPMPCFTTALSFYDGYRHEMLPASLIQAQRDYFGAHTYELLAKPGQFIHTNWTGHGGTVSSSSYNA

In the case of `CCC(=O)O[C@]1(C(=O)CCl)[C@@H](C)C[C@H]2[C@@H]3CCC4=CC(=O)C=C[C@]4(C)[C@@]3(F)[C@@H](O)C[C@@]21C`, the parasite load remaining in [1] was 49% (inactive) and 35.1% (inactive). In [1], the viability is 110% and 128%. Moreover, the fluorescence ratio in test [2] is 1.01 (inactive); in test [5] it was 0.96 (inactive). In addition, the inhibition in [3] was 4.09% (inactive); in [4], 2.57% (inactive); in test [14] it was 3.17% (inactive). For the same molecule, the nuclear beta-catenin stimulation in test [6] (at 10 µM) is 4.4% (inactive); in test [6] (stimulation, at 2 µM), 3.8%. In test [7], the insulin secretion stimulation was 8.3% (inactive). In [8], the viability decrease was -89.8% (inactive). The tube area decrease in [9] is 9.1% (inactive). Also, the GLP1 secretion stimulation in [10] is 2.1% (inactive). Further, the inhibition of viability in test [11] was 2.9% (inactive). For the same molecule, the viability decrease (inhibition) is 41% (inactive) in test [12] and 15.6% (inactive) in test [13]. Besides, the fold change in test [15] (setting [21]) is 1.05 (inactive) and 0.839 (inactive); in test [15] (setting [22]), 2.64 and 1.67. Moreover, the cell count in test [15] (setting [23]) is 6300 and 6140; in test [15] (setting [24]), 6030 and 7320. Also, the z-score in test [16] (setting [25]) is 0.507 (inactive) and -0.252 (inactive); in [16] (setting [26]), 1.67 and 0.844. In addition, the remaining NAD in test [17] was 10 nM (inactive). Besides, the luciferase signal in test [18] is 84 AU (inactive). For the same molecule, the log fold change Tl+ flux in test [19] is 0.112 (active).
Consider `C=CCCCCCCCCC(=O)O`, for which the parasite load remaining in [1] is 49.2% (inactive). In addition, the viability in test [1] came out at 96.2%. Besides, the nuclear beta-catenin stimulation in [6] (at 10 µM) was -0.1% (inactive) and -2.1% (inactive); in [6] (stimulation, at 2 µM) it was 0.8% and -1.5%. Besides, the insulin secretion stimulation in [7] was -1.7% (inactive) and 0.4% (inactive). For the same molecule, the viability decrease in [8] was -6.75% (inactive) and -111% (inactive). In addition, the tube area decrease in test [9] was 3.3% (inactive) and 1.9% (inactive). Moreover, the GLP1 secretion stimulation in test [10] is 1.3% (inactive) and -1.9% (inactive). Further, in test [11], the inhibition of viability was 0.2% (inactive) and 0.1% (inactive). Besides, the viability decrease (inhibition) in test [12] was 69.8% (active) and 6.3% (inactive); in test [13], 14.5% (inactive) and 8% (inactive). Also, the red/green cell ratio (normalised) in test [20] was 0.93 (inactive). Besides, the normalised cell number in [20] (setting [27]) came out at 1.02; in test [20] (setting [28]), 0.95. Also, the values for the fold change in test [15] (setting [21]) and in test [15] (setting [22]) were 0.879 (inactive) and 4.79, respectively. Further, the cell count in test [15] (setting [23]) came to 11700; in test [15] (setting [24]) it was 13300. Besides, in test [17], the remaining NAD is 10 nM (inactive). The luciferase signal in test [18] is 20 AU (inactive).
Turning to `O=C(c1ccccc1)c1ccc2n1CCC2C(=O)O` (stereo unspecified), the fluorescence ratio in test [2] was 1.01 (inactive); in test [5], 0.99 (inactive). Further, the inhibition is -2.77% (inactive) in [3], -7.8% (inactive) in [4] and 6.58% (inactive) in test [14]. Besides, the nuclear beta-catenin stimulation in [6] (at 10 µM) was -0.4% (inactive); in [6] (stimulation, at 2 µM), -0.5%. Besides, the insulin secretion stimulation in test [7] was 0.8% (inactive). For the same molecule, in test [8], the viability decrease was 3.4% (inactive). Besides, the tube area decrease in test [9] was 15.4% (inactive). Besides, the GLP1 secretion stimulation in test [10] is -3.6% (inactive). The inhibition of viability in test [11] is -1.1% (inactive). The viability decrease (inhibition) in test [12] is 1.1% (inactive); in test [13], 11.4% (inactive). Besides, the red/green cell ratio (normalised) in [20] was 1.03 (inactive). In addition, the normalised cell number in [20] (setting [27]) came out at 1.2; in test [20] (setting [28]), 1.24. Also, the z-score in test [16] (setting [25]) is 0.234 (inactive) and -0.244 (inactive) and -0.284 (inactive); in test [16] (setting [26]) it was -0.239 and 0.894 and -0.237. The remaining NAD in test [17] is 10 nM (inactive). Further, the luciferase signal in [18] is 36 AU (inactive).
